Compounds with a hit are over-represented: about 28% of the library has one in this group of screens.
CYP2C9 inhib: human CYP2C9 inhibition. P11712. CYP2C9 Supersomes, luciferin-H conversion, luminescence. inhibition, % at 5 µM. 20% of 96,000 active. AID 777;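 active = blocking of liver enzyme CYP2C9 beyond about 50% at 5 µM, limit read from the data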
CYP2C19 inhib: human CYP2C19 inhibition | CYP2C19 Supersomes, luciferin-H EGE luminescence, 30 min | P33261 | 21% of 96,000 active | AID 778 | inhibition, % at 5 µM;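 active = CYP2C19 inhibition above a set limit at 5 µM in the primary screen, cut at about 50% in these data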;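 note: plate controls were negative control wells for no effect and 2.5 mM tranylcypromine positive control for full effect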
CYP2C9 act: CYP2C9 (human) activation; P11712; recombinant CYP2C9, luciferin-H conversion, luminescence; hits give high values; factor 1 = untreated enzyme, 0 = blocked; activation factor at 5 µM; 1.4% of 96,000 active; AID 1024;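 active = activation factor of 2 or more for CYP2C9 at a 5 µM dose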;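 note: 0 = sulfaphenazole-blocked wells and 1 = vehicle-only wells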
CYP2C19 act: increases human CYP2C19 enzyme activity; recombinant CYP2C19, luciferin-H EGE luminescence; hits give high values; 0 = fully inhibited enzyme, 1 = untreated enzyme; AID 1025; activation factor at 5 µM; 96,000 tested, under 10 active; P33261;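 active = activation factor of at least 2 at 5 µM in the primary screen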;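 note: 0 = wells with 2.5 mM tranylcypromine and 1 = vehicle-only wells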
PTK2B oligo ant: blocks oligomerization of human Pyk2 in cells. Q14289. Q293 cells, Pyk2 FERM NanoBiT luminescence; hits give low values. z-score (the deposit names both 25 µM and 10 µM). 0.83% of 99,000 active. AID 1347419;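 active = Z-score of -3 or lower, scaled per plate to the spread of control and sample wells; inactive = z-score above -3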;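 note: negative z-score means lost luminescence so less FERM oligomerization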
Target sequence (Q14289 whole entry, looked up): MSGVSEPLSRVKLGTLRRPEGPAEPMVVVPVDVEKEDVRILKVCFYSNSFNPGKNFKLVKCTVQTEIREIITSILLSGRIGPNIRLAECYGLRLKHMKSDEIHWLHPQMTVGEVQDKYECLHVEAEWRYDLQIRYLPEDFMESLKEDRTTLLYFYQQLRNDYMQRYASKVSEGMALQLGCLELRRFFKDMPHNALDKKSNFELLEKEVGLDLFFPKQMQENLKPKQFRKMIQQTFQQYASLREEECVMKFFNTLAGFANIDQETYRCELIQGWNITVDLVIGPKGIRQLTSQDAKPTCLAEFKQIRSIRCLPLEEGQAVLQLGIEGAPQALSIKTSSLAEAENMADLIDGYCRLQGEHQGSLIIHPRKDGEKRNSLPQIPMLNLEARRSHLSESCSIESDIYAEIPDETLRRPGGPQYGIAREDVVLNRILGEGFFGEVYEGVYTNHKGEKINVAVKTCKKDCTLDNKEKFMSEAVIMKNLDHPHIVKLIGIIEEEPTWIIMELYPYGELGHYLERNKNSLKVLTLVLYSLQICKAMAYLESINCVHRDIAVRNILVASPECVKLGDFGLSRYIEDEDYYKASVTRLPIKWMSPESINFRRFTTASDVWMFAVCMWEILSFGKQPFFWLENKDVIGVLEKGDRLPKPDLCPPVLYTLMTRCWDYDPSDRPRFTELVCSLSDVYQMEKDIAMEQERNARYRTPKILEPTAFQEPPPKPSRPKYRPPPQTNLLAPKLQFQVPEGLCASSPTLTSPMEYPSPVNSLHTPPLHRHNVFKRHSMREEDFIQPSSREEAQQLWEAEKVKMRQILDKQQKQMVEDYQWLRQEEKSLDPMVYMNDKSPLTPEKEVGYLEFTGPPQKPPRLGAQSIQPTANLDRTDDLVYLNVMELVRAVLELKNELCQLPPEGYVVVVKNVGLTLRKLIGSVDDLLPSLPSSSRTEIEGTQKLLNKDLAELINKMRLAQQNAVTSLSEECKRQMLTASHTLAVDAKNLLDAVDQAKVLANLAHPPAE
Numbers without * were called inactive; / = no result shown.

SMILES	CYP2C9 inhib	CYP2C19 inhib	CYP2C9 act	CYP2C19 act	PTK2B oligo ant
O=C(N[C@@H](Cc1ccccc1)C(=O)NC1CCCCCC1)c1ccco1	20.4	10.3	0.8	0.9	0.48
CN(CCCNC(=O)C1CCN(S(=O)(=O)N2CCC3(CC2)OCCO3)CC1)Cc1ccccc1	7.9	7.6	0.9	0.9	1.71
CCOC(=O)N1CCN(Cc2nc3c(c(=O)n(C)c(=O)n3C)n2Cc2ccc(F)cc2)CC1	-23.1	-6.8	1.2	1.1	/
O=S1(=O)CCC(S(=O)(=O)N2CCCCCC2)C1 (stereo unspecified)	/	/	/	/	-0.02
O=C(O)CCCCCN=C1CCc2ccccc2N1	1.5	-7.2	1	1.1	0.76
CN(Cc1ccccc1)C(=O)CC(c1ccccc1)c1cc(Cl)ccc1O (stereo unspecified)	75.9*	31.9	0.2	0.7	-2.92
Clc1ccc(-c2noc(CSc3nnc(-c4ccncc4)n3-c3ccccc3)n2)cc1	72.5*	66.5*	0.3	0.3	-2.62
CCc1ccc(/C=N/NC(=O)c2cc(-c3ccccc3OC)nc3ccccc23)s1	94.2*	66.3*	0.1	0.3	-1.38
Clc1ccc(-c2nnc(SCc3nc(-c4ccccc4)no3)o2)cc1	70.7*	9.5	0.3	0.9	/
CCOc1ccc(C(=O)c2ccncc2)cc1	75.1*	87.1*	0.2	0.1	0.47
CN(CC(=O)NC1CCCCCCC1)S(=O)(=O)c1cccc2cccnc12	-10.2	75.3*	1.1	0.2	/
COc1nc(-c2ccc(C)cc2)ccc1-c1noc(-c2cccnc2)n1	42.3	26.9	0.6	0.7	0.45
CCC1(c2ccc(F)cc2)NC(=O)N(CC(=O)c2ccc[nH]2)C1=O (stereo unspecified)	-8.5	0.9	1.1	1	1.16
CC(C)(C)N(Cc1ccccc1)C(=O)CSc1nc2ccccc2c(=O)[nH]1	82.3*	65.9*	0.2	0.3	-1.49
O=c1oc2ccccc2c(Nc2cccc(O)c2)c1[N+](=O)[O-]	17.9	91.0*	0.8	0.1	1.53
CCn1c(SCC(=O)NCc2ccc3c(c2)OCO3)nnc1-c1c[nH]c2ccccc12	/	/	/	/	-0.47
Cc1cccc(-c2ccc(C=Nc3c(C)n(C)n(-c4ccccc4)c3=O)o2)c1	18.7	15.5	0.8	0.8	1.26
CCCn1cnc2c(c1=O)c1nc3ccccc3nc1n2CCC1=CCCCC1	58.1*	84.0*	0.4	0.2	/
COCCCNc1nc(-c2ccncc2)nc2ccccc12	70.6*	78.4*	0.3	0.2	-1.25
C/C(N)=C(/C#N)C(=O)COC(=O)CCC1CCCC1	15.7	49.4	0.8	0.5	0.26
COCCOC(=O)C1=C(C)NC2=C(C(=O)CC(C)(C)C2)C1c1ccc2c(c1)OCO2 (stereo unspecified)	81.9*	90.1*	0.2	0.1	-1.1
Cc1ccc(NC(=S)Nc2nc(CC(=O)Nc3ccccc3)cs2)cc1	27.7	59.2*	0.7	0.4	-1.05
CCCOC(=O)c1ccc(OCC(O)CN2CCN(C(=O)c3ccccc3)CC2)cc1 (stereo unspecified)	64.0*	10.8	0.4	0.9	-0.04
CCN(CC)c1ccc(C2C(C(=O)Nc3ccccn3)=C(C)NC3=C2C(=O)CC(C)(C)C3)cc1 (stereo unspecified)	93.9*	42.2	0.1	0.6	-0.96
Cc1cc(CSc2ccccc2)ccc1NC(=O)c1cccc([N+](=O)[O-])c1	/	/	/	/	1.81
SMILES	CYP2C9 inhib	CYP2C19 inhib	CYP2C9 act	CYP2C19 act	PTK2B oligo ant
CCCCN1C(=O)CC(Nc2ccc(CC)cc2)C1=O (stereo unspecified)	22.4	77.2*	0.8	0.2	0.68
CC(=O)N1c2ccccc2N(Cc2ccc(C)cc2C)C(=O)C1(C)C	81.2*	95.0*	0.2	0.1	/
O=C(CSc1nnc(CNC(=O)c2c(F)cccc2Cl)o1)NCc1ccc2c(c1)OCO2	5.3	-6.3	0.9	1.1	0.33
COc1ccc(CCNC(=O)COC(=O)c2cnc(C)cn2)cc1OC	-3.3	0.1	1	1	1.55
CC(NC(=O)CSc1nnc(COc2ccccc2)o1)c1ccccc1 (stereo unspecified)	46.4	81.9*	0.5	0.2	-0.09
CCOc1cc(C2NC(=O)NC(C)=C2C(C)=O)cc(Cl)c1OCC(=O)O (stereo unspecified)	13.3	-0.6	0.9	1	0.14
CN(CC(=O)N1CCN(c2ccccc2F)CC1)S(=O)(=O)c1cnc[nH]1	100.1*	98.6*	0	0	2.22
CCOC(=O)C1=C(C)NC(=O)NC1c1ccc2c(c1)OCO2 (stereo unspecified)	32.0	43.1	0.7	0.6	-1.11
O=C(NCCN=C1NS(=O)(=O)c2ccccc21)c1ccncc1	51.3*	-0.1	0.5	1	1.67
COC(=O)CCN(C(=O)c1ccc2c(c1)OCO2)c1ccccn1	8.8	94.2*	0.9	0.1	0.48
CCCCOC(=O)NC1CCS(=O)(=O)C1 (stereo unspecified)	-21.2	-5.7	1.2	1.1	-0.18
O=C(NCCOc1ccccc1)C(c1ccccc1)c1ccccc1	21.2	12.1	0.8	0.9	-1.01
Cc1ccc2nc(N3CCN(S(=O)(=O)c4ccc5c(c4)OCCO5)CC3)c(C#N)cc2c1	50.0*	70.2*	0.5	0.3	-2.92
COc1cccc(-c2nn(-c3ccccc3)cc2C(=O)n2nnc3ccccc32)c1	-7.7	-16.1	1.1	1.2	-0.36
COc1cccc2c3c(c(=O)[nH]c12)CCC(C)(C)O3	30.0	45.0	0.7	0.6	0.4
CC(C)Oc1ccc2c3c(c(=O)oc2c1)CCC3	24.3	78.6*	0.8	0.2	-0.04
O=C(Cc1c[nH]c2ccccc12)NCc1ccc2c(c1)OCO2	53.0*	94.3*	0.5	0.1	-0.65
O=C(Nc1cccnc1)c1cccc(NC(=O)c2ccco2)c1	-42.0	2.9	1.4	1	-0.15
CCOc1ccc(-c2noc(-c3ccncc3)n2)cc1OCC	79.8*	70.2*	0.2	0.3	-0.02
Cc1nc(-c2coc3cc(O)c(C)cc3c2=O)cs1	3.6	68.0*	1	0.3	-0.55
O=C(CCCc1c[nH]c2ccccc12)NCc1ccc2c(c1)OCO2	50.6*	83.1*	0.5	0.2	1.07
COc1ccc(S(=O)(=O)N2CCCCCC2)cc1N(C)S(=O)(=O)c1ccc(Cl)cc1	1.2	-8.8	1	1.1	-2
O=c1c2ccccc2c(/C=N/n2cnnc2)c(O)n1-c1ccccc1	60.9*	5.6	0.4	0.9	-0.3
CS(=O)(=O)N1CCCC(C(=O)NCCCN2CCc3ccccc3C2)C1 (stereo unspecified)	-15.4	12.6	1.2	0.9	0.4
COc1cc(CNC2CCC(C)C2)cc(OC)c1 (stereo unspecified)	-13.1	61.8*	1.1	0.4	0.93
CCCCOC(=O)C1=C(C)Nc2ncnn2C1c1cccc(OC)c1OC (stereo unspecified)	57.9*	81.7*	0.4	0.2	-0.8
CC(C)(C)c1ccc(C(=O)NNC(=O)c2ccccc2Br)cc1	-5.4	-10.3	1.1	1.1	0.33
CN(C)c1ccc(NC(=O)Oc2ccccc2)cc1	6.3	90.8*	0.9	0.1	0.05
COc1ccccc1N1CCN(C(CNS(=O)(=O)c2ccccc2)c2cccnc2)CC1 (stereo unspecified)	62.0*	86.1*	0.4	0.1	0.41
CNC(=O)CSCc1c(Cl)cccc1Cl	-1.2	14.6	1	0.9	-0.27
